# Values quoted from earlier work as cited in PubChem BioAssay AID977611.
# In all, about 3,900 compounds went through this assay and about 3,900 (100%) were called active. Cut-off not given; nearly all actives show Kd up to about 4200 µM. So high a share suggests a set chosen from earlier hits. This is one part of the list. Starred links: 1 amine or outer side, 2 acyl side, 3 side chain; linkers in the order of their positions; H or OH if unused. *1 amine or outer side, *2 acyl side, *3 side chain or, on linkers, in order; H or OH if unused. Positions of bridges follow the written chain, without caps; N, C: chain ends. Where a SMILES comes first, the peptide text is derived from it. Non-standard residues stand in square brackets, D forms with d. Square brackets hold non-standard residues; d marks the D form. Residues, ends and D or L forms follow the SMILES beside them. Peptide text beside a SMILES is read from it. [ ]: non-standard residue; d: D form. Thr(P(OH)3+) = C[C@@H](O[P+](O)(O)O)[C@H](N)C(=O)O; X1 = C[C@](CCCCCC=[*:3])(N[*:1])C(=O)[*:2]; X2 = C[C@@](CCCCC=[*:3])(N[*:1])C(=O)[*:2]; Orn(CH(NH2)2) = NC(N)NCCC[C@H](N)C(=O)O; R8 = C=CCCCCCC[C@@](C)(N)C(=O)O; S5 = C=CCCC[C@](C)(N)C(=O)O; Abu = CC[C@H](N)C(=O)O
# Test: PubChem AID 977611
# Conditions: PDB protein-ligand complexes, literature Kd
compound,measurement,setting,value
H-SYGHLSIG-OH,Kd,"protein: MALTOSE-BINDING PERIPLASMIC PROTEIN, SUPPRESSOR OF FUSED HOMOLOG (W61D, L62S, G63F, P453A, K457A mutation), PDB entry 4blb",4.47 µM (active)
H-GSYGHLSIGT-OH,Kd,"protein: Sufu, PDB entry 4kmd",3.86 µM (active)
OS(O)(O)CCNC1CCCCC1,Kd,"protein: Interleukin-13 receptor subunit alpha-1, PDB entry 4hwb",0.00057 µM (active)
C[C@H](N)C(=O)N[C@@H](CCCNC(N)N)C(=O)N[C@H](C(=O)N[C@@H](CCCC[N+](C)(C)C)C(=O)N[C@@H](CCC(N)=O)C(=O)N[C@H](C(=O)N[C@@H](C)C(=O)N[C@@H](CCCNC(N)N)C(=O)N[C@@H](CCCCN)C(=O)N[C@@H](CO)C(=O)N[C@H](C(=O)NCC(=O)NCC(=O)N[C@@H](CCCCN)C(=O)N[C@@H](C)C(=O)O)[C@@H](C)O)[C@@H](C)O)[C@@H](C)O,Kd,"protein: bromodomain PHD finger transcription factor, PDB entry 2fuu",2.7 µM (active)
CC(=O)NCCCC[C@H](NC(=O)[C@H](CCCNC(N)N)NC(=O)[C@H](C)NC(=O)[C@@H](NC(=O)[C@H](CCC(N)=O)NC(=O)[C@H](CCCCN)NC(=O)[C@@H](NC(=O)[C@H](CCCNC(N)N)NC(=O)[C@H](C)N)[C@@H](C)O)[C@@H](C)O)C(=O)N[C@@H](CO)C(=O)N[C@H](C(=O)NCC(=O)NCC(=O)N[C@@H](CCCCN)C(=O)N[C@@H](C)C(=O)O)[C@@H](C)O,Kd,"protein: Histone acetyltransferase PCAF, PDB entry 2rnw",1050 µM (active)
O=C(O)c1ccc2cc[nH]c2c1,Kd,"protein: Protease (Q7K, L33I, L63I, C67A, C95A mutation), PDB entry 4ej8",4.1 µM (active)
CSCC[C@H](NC(=O)[C@H](C)N)C(=O)N[C@@H](CCCCN)C(=O)N[C@@H](CCCNC(N)N)C(=O)N[C@@H](Cc1cnc[nH]1)C(=O)NCC(=O)N[C@@H](CC(C)C)C(=O)N[C@@H](CC(=O)O)C(=O)N[C@@H](CC(N)=O)C(=O)N[C@@H](Cc1ccc(O)cc1)C(=O)N[C@@H](CCCNC(N)N)C(=O)NCC(=O)N[C@@H](Cc1ccc(O)cc1)C(=O)N[C@@H](CO)C(=O)O (H-AMK[Orn(CH(NH2)2)]HGLDNY[Orn(CH(NH2)2)]GYS-OH),Kd,"protein: I-Ag7, PDB entry 1f3j",6 µM (active)
H-AHGMLKLYYGLS-OH,Kd,"protein: Syntaxin-6, PDB entry 4j2c",5.6 µM (active)
CC(C)C[C@H](NC(=O)[C@]1(C)CCC/C=C\CCC[C@](C)(NC(=O)[C@H](CCCNC(N)N)NC(=O)[C@H](CO)NC(=O)[C@H](Cc2ccc(O)cc2)NC(=O)[C@H](CCCNC(N)N)NC(=O)[C@H](CCCCN)NC(=O)[C@@H](N)CCCCN)C(=O)N[C@@H](CCC(N)=O)C(=O)N[C@@H](CC(C)C)C(=O)N[C@@H](CC(C)C)C(=O)N1)C(N)=O,Kd,"protein: EUKARYOTIC TRANSLATION INITIATION FACTOR 4E, PDB entry 4bea",0.005 µM (active)
CC(=O)N[C@H](C(=O)N[C@@H](CO)C(=O)N[C@@H](Cc1ccccc1)C(=O)N[C@]1(C)CCCCCC/C=C/CCC[C@@](C)(C(N)=O)NC(=O)[C@H](CC(C)C)NC(=O)[C@H](CC(C)C)NC(=O)[C@H](Cc2ccc(O)cc2)NC(=O)[C@H](Cc2c[nH]c3ccccc23)NC(=O)[C@H](Cc2ccc(O)cc2)NC(=O)[C@H](CCC(=O)O)NC1=O)[C@@H](C)O (Ac-TSF[R8]EYWYLL[S5]-NH2; staple (E) 4-11),Kd,"protein: E3 UBIQUITIN-PROTEIN LIGASE MDM2-M62A, PDB entry 4umn",0.0631 µM (active)
CC[C@H](N)C(=O)N[C@H](C(=O)N[C@@H](Cc1ccccc1)C(=O)N[C@]1(C)CCCCC/C=C/CCCC[C@@](C)(C(=O)N[C@@H](CCC(N)=O)C(=O)N[C@@H](CC(N)=O)C(=O)O)NC(=O)[C@H](CC(C)C)NC(=O)[C@H](CC(C)C)NC(=O)[C@H](CCCNC(N)N)NC(=O)[C@H](Cc2c[nH]c3ccccc23)NC(=O)[C@H](CC(C)C)NC(=O)[C@H](CC(N)=O)NC1=O)[C@@H](C)O (H-[Abu]TF[X1]NLW[Orn(CH(NH2)2)]LL[X2]QN-OH; staple (E) 4-11),Kd,"protein: E3 ubiquitin-protein ligase Mdm2, PDB entry 3v3b",0.055 µM (active)
COc1cc(-c2ccc3ncc(-c4cccc([C@@H](O)NCCN(C)C)c4)n3n2)ccc1O,Kd,"protein: Death-associated protein kinase 1 DAPK1, PDB entry 4txc",0.24 µM (active)
CC(C)[C@H](NC(=O)[C@H](C)NC(=O)[C@@H](NC(=O)[C@@H](N)CCCCN)C(C)C)C(=O)N[C@H](C(=O)N[C@@H](CCCNC(N)N)C(=O)N[C@H](C(=O)N1CCC[C@H]1C(=O)N1CCC[C@H]1C(=O)N[C@@H](CCCCN)C(=O)O)[C@@H](C)O[P+](O)(O)O)C(C)C (H-KVAVV[Orn(CH(NH2)2)][Thr(P(OH)3+)]PPK-OH),Kd,"protein: anti-ptau heavy chain and anti-ptau light chain, PDB entry 4glr",0.00035 µM (active)
CC(C)[C@H](NC(=O)[C@H](CCCCN)NC(=O)[C@H](CCCNC(N)N)NC(=O)[C@H](CCCCN)NC(=O)[C@H](CCCCN)NC(=O)[C@H](CCCCN)NC(=O)[C@@H]1CCCN1C(=O)[C@@H]1CCCN1C(=O)[C@H](CO)NC(=O)CN)C(=O)NCC(=O)O (H-GSPPKKK[Orn(CH(NH2)2)]KVG-OH),Kd,"protein: IMPORTIN SUBUNIT ALPHA-1A, PDB entry 4b8o",0.004 µM (active)
CC(C)C[C@H](NC(=O)CNC(=O)[C@H](CO)NC(=O)[C@@H]1CCCN1C(=O)[C@@H](N)CC(C)C)C(=O)N[C@@H](CC(C)C)C(=O)N[C@H](C(=O)N1CCC[C@H]1C(=O)N1CCC[C@H]1C(=O)N[C@@H](CCC(N)=O)C(=O)N[C@@H](CO[P+](O)(O)O)C(=O)NCC(=O)O)[C@H](C)O[P+](O)(O)O,Kd,"protein: Skp1-Fbw7, PDB entry 2ovq",0.07 µM (active)
CC(C)C[C@H](NC(=O)[C@@H]1CCCN1C(=O)[C@@H]1CCCN1C(=O)[C@@H](NC(=O)[C@@H]1CCCN1C(=O)[C@H](CC(C)C)NC(=O)[C@@H](N)CC(C)C)[C@@H](C)O)C(=O)N[C@@H](CO)C(=O)N1CCC[C@H]1C(=O)N[C@@H](CO)C(=O)N[C@@H](CCCNC(N)N)C(=O)N[C@@H](CCCNC(N)N)C(=O)N[C@@H](CO)C(=O)NCC(=O)O (H-LLPTPPLSPS[Orn(CH(NH2)2)][Orn(CH(NH2)2)]SG-OH),Kd,"protein: Bin1C SH3 domain, PDB entry 1mv0",93.3 µM (active)
CC(C)[C@H](NC(=O)[C@H](CO)NC(=O)[C@@H](NC(=O)[C@@H](N)CCCCN)C(C)C)C(=O)N[C@H](C(=O)N[C@@H](CCCNC(N)N)C(=O)N[C@H](C(=O)N1CCC[C@H]1C(=O)N1CCC[C@H]1C(=O)N[C@@H](CCCCN)C(=O)N[C@@H](CO)C(=O)N1CCC[C@H]1C(=O)N[C@@H](CO)C(=O)O)[C@H](C)O[P+](O)(O)O)C(C)C (H-KVSVV[Orn(CH(NH2)2)][X1]PPKSPS-OH),Kd,"protein: Pin1 WWdomain, PDB entry 1i8h",29 µM (active)
CC(=O)N1CCC[C@H]1C(=O)N1CCC[C@H]1C(=O)NCC(=O)N1CCC[C@H]1C(=O)N1CCC[C@H]1C(=O)NCC(=O)N1CCC[C@H]1C(=O)N[C@H](C(=O)NCC(=O)N1CCC[C@H]1C(=O)N[C@@H](CCCNC(N)N)C(=O)NCC(=O)N1CCC[C@H]1C(=O)N1CCC[C@H]1C(=O)NCC(=O)N1CCC[C@H]1C(=O)N1CCC[C@H]1C(=O)O)[C@@H](C)O (Ac-PPGPPGPTGP[Orn(CH(NH2)2)]GPPGPP-OH),Kd,"protein: HSP47, PDB entry 3zha",1 µM (active)
